NLRP3 yeast inh: NALP3 inflammasome inhibitors in reconstituted yeast, primary screen, luminescence, uHTS; Yeast reconstituted NLRP3/ASC/caspase-1, beta-gal luminescence, 24 h; inhibition, % at 10 µM; 0.39% of 330,000 active;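 active = inhibition of 50% or more; inactive = inhibition below 50%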;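 note: plate controls were induced DMSO wells for no effect and uninduced yeast grown without galactose for full effect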
tim23-1 inh: growth inhibitors of tim23-1 mutant yeast, primary screen, luminescence, uHTS | 1.3% of 330,000 active | S. cerevisiae tim23-1 growth, BacTiter-Glo luminescence, 24 h | inhibition, % at 20 µM;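 active = growth inhibition of the mutant yeast at or above 50%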;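 note: temperature-sensitive mutant grown at 25 °C; plate controls were DMSO-treated mutant yeast for no effect and medium wells lacking yeast for full effect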
TIM10 inh: growth inhibitors of isogenic TIM10 control yeast, primary screen, counter-screen for tim10-1 yeast inhibitor project, luminescence, uHTS. S. cerevisiae TIM10 strain growth, BacTiter-Glo luminescence, 24 h. inhibition, % at 10 µM. 1.4% of 330,000 active. AID 463195, 2010;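 active = inhibition of 40% or more at the single tested concentration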;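 note: wild-type TIM10 isogenic control strain grown at permissive 25 °C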
tim10-1 inh: growth inhibitors of tim10-1 mutant yeast, primary screen, luminescence, uHTS. inhibition, % at 20 µM. S. cerevisiae tim10-1 ts strain growth, BacTiter-Glo, 24 h. AID 463190, 2010. 2.2% of 330,000 active;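 active = inhibition of at least 40%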;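 note: mutant grown at 25 °C; 0% = DMSO wells with yeast and 100% = wells holding no yeast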
NALP1 inh: NALP1 inflammasome inhibitors in reconstituted yeast, colorimetric, S. cerevisiae, triplicate retest. S. cerevisiae NALP1/ASC/caspase-1 growth, X-gal OD620, 72 h. inhibition, % at 10 µM. 0.61% of 280,000 active. AID 2071, 2009; in the data active = inhibition mostly above about 24%, no sharp cut-off; inactive = mostly below about 32%
tim10-1 conf: growth inhibitors of tim10-1 mutant yeast, confirmation, single concentration, luminescence, S. cerevisiae | S. cerevisiae tim10-1 ts strain growth, BacTiter-Glo, 24 h | shares compounds with tim10-1 inh | AID 463213, 2010 | 56% of 7,400 active | inhibition, % at 20 µM;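 active = inhibition of yeast growth at or above a set limit in either of two repeat tests at 20 µM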;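 note: tim10-1 mutant grown at permissive 25 °C to find synthetic lethal compounds; 0% = DMSO yeast wells and 100% = medium wells without yeast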
Numbers without * were called inactive; . = no result given. Hits are enriched below; roughly 4% of the tested compounds scored in any of these assays.

SMILES	NLRP3 yeast inh	tim23-1 inh	TIM10 inh	tim10-1 inh	NALP1 inh	tim10-1 conf
NC(=O)c1c(NC(=O)c2ccc([N+](=O)[O-])o2)sc2c1CCCC2	-8	44	16	28	-26	.
COc1ccc(OC)c(/C=N/NC(=O)Cc2nc3ccccc3[nH]2)c1	-4	12	15	15	27	.
Nc1nn2c(-c3ccccc3)cc(=O)[nH]c2c1N=Nc1ccc(O)cc1	18	5	4	41*	14	16
COc1cccc(C(=O)NCc2ccco2)c1OC	20	0	-6	-18	-16	.
CC(C)=NOC(=O)c1ccc(-c2ccccc2)cc1	38	42	39	54*	42	42*
COc1cccc(-c2nc3ccc(O)cc3c(=O)o2)c1	-3	45	39	55*	-33	31
COc1ccc(CCNC(=O)c2cc(S(=O)(=O)N3CCOCC3)cn2C)cc1OC	-9	0	2	2	22	.
CCCCOC(=O)c1ccc(NC(=O)COC(=O)CSc2nc(C)cc(C)n2)cc1	3	32	0	46*	22	30
COc1ccc(C(=O)Oc2ccc[nH]c2=O)cc1	13	-19	2	21	24	.
COc1ccc(COC(=O)Nc2cc3c(C(F)(F)F)nn(C)c3s2)cc1	25	12	14	44*	-21	26
CCOC(=O)N1C(=O)[C@@](c2ccc(Cl)cc2)(C(C)C)N1C(=O)OCC	23	-16	-10	44*	19	45*
Cc1cc(Nc2cccc(F)c2)nc(-c2ccccc2O)n1	-18	33	37	43*	-3	43*
Cc1ccc(CNC(=O)c2ccccc2NC(=O)C2=CSCCO2)cc1	24	24	18	40	7	18
COc1cc(C(=O)N2CCN(c3cccc(C)c3C)CC2)cc(OC)c1OC	-16	42	21	42*	17	2
N/C(=N\OC(=O)Oc1ccccc1)c1cccc([N+](=O)[O-])c1	14	11	-8	2	26	.
N#Cc1ccccc1NC(=O)CSc1nnc(-c2ccccc2O)n1-c1ccccc1	5	23	12	42*	2	16
CCc1ccc(NC(=O)N(Cc2ccco2)C(C)c2cccs2)cc1 (stereo not given)	-4	30	21	42*	8	33*
CCOC(=O)CSc1cc(-c2ccccc2)nc2ncnn12	14	36	34	44*	.	35*
Cc1cc(Cl)ccc1NC(=S)NCCC(c1ccccc1)c1ccccc1	3	12	30	40*	.	15
CC(C)C[C@H](NC(=O)OC(C)(C)C)C(=O)N[C@@H](CO)[C@H](O)[C@@H]1C[C@@H]1C(=O)NC1CCCCC1	10	7	9	8	15	.
Cc1ccc(C)c(S(=O)(=O)ON2C(=O)c3ccccc3C2=O)c1	5	13	26	70*	19	52*
N#Cc1c(-n2cccc2/C=N/O)sc2c1CCCC2	-2	41	-17	41*	-16	43*
CCCc1cc(=O)oc2cc(OCC(=O)NCc3ccccn3)ccc12	5	12	12	1	9	.
COc1ccc2nc(NC(=O)C3=NN(c4ccccc4)C(=O)CC3)sc2c1	16	23	16	43*	22	27
Cc1ccc(Cl)cc1N1CCN(C(=O)CSc2nnc3n2C(C)(C)Cc2ccccc2-3)CC1	16	4	16	2	2	.
O=C(NNC(=S)Nc1cccc(Cl)c1)c1ccccc1OC(F)F	19	33	4	43*	16	28
CCCCCCCCC(=O)O	8	43	12	45*	.	2
COc1ccc(CCNC(=O)c2cc(-c3ccc(Cl)c(Cl)c3)oc2C)cc1	16	25	29	40*	8	36*

Compound activity from PubChem BioAssay.
